Tau fibril FP: inhibitors of human tau fibril formation | Potency, µM (series often up to 57.7 µM), for the others: top-dose activity, negative = inhibition, hits mostly inhibitors | 280,000 compounds, 0.39% hits | P10636 | AID 1468 | K18 P301L tau heparin fibrillization, Alexa594 FP, 6 h; note: nearly all actives have a fitted effect of over 55% in size
Target sequence (P10636 561-689 P618L limits assumed): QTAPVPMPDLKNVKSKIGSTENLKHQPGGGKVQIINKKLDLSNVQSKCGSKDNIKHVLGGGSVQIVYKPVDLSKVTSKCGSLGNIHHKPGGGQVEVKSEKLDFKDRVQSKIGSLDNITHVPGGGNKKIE
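Heparin (20 uM) drove fibril formation of recombinant tau K18 P301L, 15 uM unlabeled with 0.24 uM Alexa 594 label, for 6 hr at 37 C in 100 mM sodium acetate pH 7. Fluorescence polarization (555/632 nm) read 1 hr after 30 uM ThT.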
NPSR antagonist: neuropeptide S receptor (human) antagonism, cAMP; Q6W5P4; CHO-NPSR cells, cAMP TR-FRET, antagonist mode; Potency, µM (doses to about 38.3 µM), inactives show top-dose activity change, negative = inhibition, most hits filed as inhibitors; 220,000 compounds, 1% hits; AID 1461; note: nearly all actives have a fitted effect of over 50% in size
Target sequence (Q6W5P4 whole entry, looked up): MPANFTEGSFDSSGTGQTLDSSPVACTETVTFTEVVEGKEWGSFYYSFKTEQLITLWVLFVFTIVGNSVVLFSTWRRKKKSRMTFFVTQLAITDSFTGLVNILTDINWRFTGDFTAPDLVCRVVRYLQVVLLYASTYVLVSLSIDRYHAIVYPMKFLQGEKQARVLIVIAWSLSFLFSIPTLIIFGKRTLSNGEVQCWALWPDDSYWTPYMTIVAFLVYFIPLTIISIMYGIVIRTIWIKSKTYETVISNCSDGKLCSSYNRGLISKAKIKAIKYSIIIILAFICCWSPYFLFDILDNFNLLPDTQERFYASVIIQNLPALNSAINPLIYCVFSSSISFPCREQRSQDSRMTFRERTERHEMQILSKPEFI
Luc counter: Kinase-Glo luciferase inhibition (counter-screen) | Q27757 | Kinase-Glo luciferase, ATP luminescence, 8 min | Potency, µM (highest dose often 38.3 µM), for the others: at the highest dose activity change, negative = inhibition, actives largely listed as inhibitors | 200,000 compounds, 0.28% hits; note: nearly all actives have a fitted effect of over 60% in size
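Light output from Kinase-Glo luciferase with luciferin and 10 uM ATP in 50 mM imidazole pH 7.2, KCl, MgCl2, Tween 20, BSA; compound pin-delivered, 8-min ambient incubation, then luminescence read.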
Tau fibril ThT: tau fibrillization inhibition (ThT binding); recombinant tau K18 P301L, heparin-induced fibrillization, ThT fluorescence; 270,000 compounds, 2.1% hits; Potency, µM (doses to about 57.4 µM), for inactives: at the top dose activity, negative = inhibition, hits mostly inhibitors; AID 1460; P10636; note: nearly all actives have a fitted effect of over 55% in size
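Recombinant human tau K18 fragment […] carrying P301L, 15 uM unlabeled plus 0.24 uM Alexa 594-labeled, was fibrillized with 20 uM heparin in 100 mM sodium acetate pH 7 for 6 hr at 37 C; 30 uM ThT fluorescence read after 1 hr.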
Tau fluor counter: counter-screen for tau fibril formation inhibitors | tau K18 P301L Alexa594 fluorescence, heparin fibrillization | Potency, µM (top dose mostly 57.7 µM), for inactives: at the highest dose activity change, negative = decrease | 280,000 compounds, 0.93% hits; note: nearly all actives have a fitted effect of over 55% in size
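Human tau K18 P301L (15 uM unlabeled, 0.24 uM Alexa 594-labeled) in 100 mM sodium acetate pH 7 with 20 uM heparin, 6 hr at 37 C. ThT 30 uM added, 1 hr ambient; Alexa 594 FP and total fluorescence read at 555/632 nm.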
* = called active by the depositor; ? = inconclusive; . = no result given; [ ] = dose if it differs, or a comment. Only some compounds are listed: those with a hit (about 3.3% of all), similar ones and a draw of the others. Calls come from the whole dose curve; as a rule, active = well fitted curve in the direction sought with a large enough effect; inconclusive = small, poorly fitted or top-dose-only effect, or another doubt; inactive = no such curve, though single readings can be large; an effect the other way counts as inactive or inconclusive. % is set by controls: 0 for no effect and ±100 for the full control effect; potency is the fitted concentration of half-maximal effect.

SMILES	Tau fibril FP	NPSR antagonist	Luc counter	Tau fibril ThT	Tau fluor counter
CC1=NNC(=O)/C1=C\c1cn(-c2ccccc2)nc1-c1ccc(F)cc1	5%	-53%	0%	20µM*	-23%
O=C(Cc1cc(=O)[nH][nH]1)N/N=C/C=C/c1ccccc1	?	?	-5%	13µM*	-22%
CCOC(=O)c1c(N)sc(C(=O)Nc2ccc3c(c2)OCO3)c1C	-3%	?	4.5µM*	-5%	-7%
Cc1ccccc1OCC(=O)Nc1ccc(S(=O)(=O)Nc2ncccn2)cc1	-6%	.	.	-7%	0%
O=[N+]([O-])c1ccc(Oc2cccc3cccnc23)c([N+](=O)[O-])c1	-7%	-10%	3%	8.9µM*	16µM*[quencher]
Cc1nc2cnc(Oc3ccccc3)nc2n(CCC#N)c1=O	.	.	-3%	.	.
CCCc1nc2c(=O)n(C)c(=O)nc-2n(C)n1	?	7.9µM*	-2%	14µM*	-7%
COc1ccc(CN2CCCC(C(=O)c3cccc(C(F)(F)F)c3)C2)cc1O (stereo not drawn)	4%	41%	-1%	-8%	-12%
CN(C)c1ccc(C(CNC(=O)c2ccccc2)c2c[nH]c3ccccc23)cc1 (stereo not drawn)	?	-42%	-1%	?	14µM*[quencher]
CCCOc1ccc(C(=O)NCC2OCCc3ccccc32)cc1 (stereo not drawn)	2%	.	.	?	-12%
CC1=NN2C(=N)/C(=C\c3cc(C)n(-c4cccc(C)c4)c3C)C(=O)N=C2S1	-1%	13µM*	.	?	-4%
CC1=CC2C(=O)c3cccc(O)c3C(=O)C2C(O)=C1 (stereo not drawn)	-10%	.	2%	?	?
CCN(C(=O)CSc1nc(-c2ccc(C(C)C)cc2)no1)c1cccc(C)c1	-6%	.	.	?	-19%
CCCCNC(=O)CSc1nc2cc3c(cc2c(=O)n1CCCC(=O)NCc1ccc(OC)cc1)OCO3	4%	.	.	9%	7%
C#CCOCCOCCOCCNc1nc(N2CCN(C(=O)[C@H](CCCCN)n3cc(C(N)COC(=O)C(F)(F)F)nn3)CC2)nc(N2CCN(C(=O)[C@H](CCCCN)n3cc(C(N)CC(C)C)nn3)CC2)n1 (stereo partly drawn)	-5%	34%	.	-2%	10%
Nc1ccc(N2CCN(CCCCN3C(=O)C4CCCN4C3=O)CC2)cc1 (stereo not drawn)	?	1%	-2%	14µM*	?
CC(=O)c1ccc(Nc2nc3ccccc3nc2-n2nc(C)cc2C)cc1	?	.	.	1%	?
COc1cccc2cc(-c3ccnc(=S)[nH]3)oc12	?	-5%	0%	28µM*	-19%
CCCC(=O)NNc1c2ccccc2nc2ccccc12	5%	-9%	-2%	?	-21%
NC(=O)c1ccc(N2CCN(c3ccc(O)cc3)CC2)c([N+](=O)[O-])c1	1%	-1%	-2%	18µM*	-21%
CCOC(=O)/C(=C\c1ccc(OC(F)F)cc1)C1=Nn2c(nnc2-c2ccc(Cl)cc2)SC1	-13%	10µM*	3%	?	-13%
Nc1ccc(S(N)(=O)=O)cc1N	-17%	-16%	.	13µM*	?
Cc1ccc2nc(NCc3ccccc3)c3nnnn3c2c1	11%	.	.	14%	0%
CC(=O)c1ccc(N2CCC(c3cc(-c4ccc(Cl)cc4)n[nH]3)CC2)c([N+](=O)[O-])c1	?	-30%[46.1 µM]	-2%	4.5µM*	?
O=C(Cn1c(=O)n(Cc2ccc3c(c2)OCO3)c(=O)c2ccccc21)Nc1cccc(Cl)c1	28µM*	.	.	?	?
SMILES	Tau fibril FP	NPSR antagonist	Luc counter	Tau fibril ThT	Tau fluor counter
FC(F)(F)c1cc(C(F)(F)F)c2ccc(N3CCN(c4ccc(Cl)cc4)CC3)nc2n1	-3%	0%[46.1 µM]	5%	?	-29%
COc1ccccc1N1CCN(C(=O)c2c(C)oc3ncn(C)c(=O)c23)CC1	8%	.	.	3%	0%
Cc1cccc(OCc2cc(=O)n3c4c(sc3n2)CCCC4)c1C	2%	.	.	-14%	-6%
CC(=O)c1ccc(NC(=O)Cn2c(-n3nc(C)cc3C)nc(C)cc2=O)cc1	-8%	.	.	?	-6%
Cc1cc(N)ccc1-n1c(C)ccc1C	?	-8%[46.1 µM]	-4%	14µM*	-29%
CC1=Nc2cc(C(=O)NCc3ccccc3Cl)ccc2Sc2c(C)ccc(C)c21	?	.	.	2%	-11%
CCn1cnc2cc(NCc3ccc(N(C)C)cc3)ccc21	6%	-10%	1%	?	11µM*[quencher]
Fc1ccc(CNc2nc(-c3ccccc3)cc(C(F)(F)F)n2)cc1	?	.	.	-3%	-20%
Cc1cc(/C=N/NC(=O)CC#N)c(C)n1-c1ccc([N+](=O)[O-])cc1	?	7%	1%	?	-24%
CCCCOc1ccc(-c2c(C#N)c(N)nc(SCC(N)=O)c2C#N)cc1	22µM*	-14%[46.1 µM]	1%	-11%	?
O=C(OCn1ncc(Br)c(Br)c1=O)c1ccccc1Cl	?	2.5µM*	-4%	8.9µM*	-20%
Cc1cc2c(Nc3ccccc3)ncnc2s1	-1%	-4%	-3%	-4%	-10%
O=C1C(=C(c2ccccc2)c2ccccc2)Nc2ccccc21	-11%	13µM*	11%	16µM*	?
COC(=O)c1ccc(C(NC(=O)OCc2ccccc2)/C(C)=C/[C@@H](C)C(=O)Nc2ccc(OC)cc2)cc1 (stereo partly drawn)	8%	.	-2%	-15%	-16%
O=C1C(Nc2ccccc2)=CC(=O)c2ncccc21	?	.	.	14µM*	?
CCCN1C(=O)/C(=C\C=C2/Sc3ccccc3N2CC)SC1=S	-4%	-8%	-14%	?	17%
COc1cc(NC(=O)CN2C(=O)C(c3ccc(C)cc3)=NC23CCCCCC3)cc(OC)c1	?	.	.	8%	-9%
CCOC(=O)c1sc(Nc2ccc(F)cc2)nc1C	13%	-23%	-2%	-12%	-25%
O=C1OC(c2ccccc2)=C/C1=C/N1CCCCC1	?	-23%[46.1 µM]	-5%	28µM*	-28%
CCCOc1ccc(NC(=O)C(=O)NCCCN2CCOCC2)cc1	-6%	.	.	-3%	2%
Cc1ccc(NC(=O)CSc2nnc(COc3ccc(Cl)cc3)o2)c(C)c1	-2%	.	.	8%	-3%
Cc1ccc(Cl)cc1NC(=O)CCCn1c(=O)c2cccn2c2ccccc21	-10%	.	.	?	-18%
CCc1cc(C(=O)O)c(NC(=O)/C=C/c2ccc(OC)cc2)s1	-2%	-37%	.	13µM*	?
COc1ccc(/C=C2\SC(=O)NC2=S)cc1OC	?	-20%	-2%	8.9µM*	-27%
O=C(/C=C/c1ccccc1Cl)c1ccccc(=O)c1O	?	10µM*	-2%	14µM*	-25%
O=C(CC(c1ccccc1)c1cc(Br)ccc1O)NCC1(c2ccccc2)CCCC1 (stereo not drawn)	?	.	.	0%	?
